Measured values reported in ChEMBL document CHEMBL4513216, “Probing the Open Global Health Chemical Diversity Library for Multistage-Active Starting Points for Next-Generation Antimalarials” (ACS Infect Dis, 2020).
Among all 68,000 compounds or so, about 2,700 (4%) showed an effect of 50% or more. This is one part of a sample in which strong results are shown more often than they occur.

What follows are molecules tested on Plasmodium berghei (assay: Screen against P. berghei liver stage (PbLuc), transformed with Luciferase, at 2uM). Settings: tested at 2 uM.
Assay type: functional, HepG2

Row | Compound | INHIBITION
1 | O=C(NCc1ccncc1)N(Cc1ccccc1F)C1CC1 | 14.83%
2 | CCc1cc(NCCCC2CCOC2)n2nccc2n1 (centres undefined) | -3.6%
3 | CC(C)(O)CN1CCN(C(=O)COCC(F)(F)F)CC1 | 13.76%
4 | COc1cccc(-n2nnc(C(=O)N3CCCC3)c2C)c1 | -32.49%
5 | CCN(Cc1nc2c(cnn2C)c(=O)[nH]1)c1ccccc1C | -16.3%
6 | Cc1nnc(CN2CCCC2c2ccc(C(C)(C)C)cc2)o1 (centres undefined) | 29.19%
7 | CC(C)n1c(=O)[nH]c2cn(-c3ccc(Br)cc3)c(=O)n21 | 22.07%
8 | Cc1ccc(CC(=O)N2CC[C@@H]3CN(CCN(C)C)CCO[C@@H]3C2)cc1 | 50.96%
9 | CN(Cc1ccccc1)CC(O)Cn1cnc2cc(F)ccc2c1=O (centres undefined) | -75.13%
10 | c1ccc(CN2CCC(CNc3ncnc4c3CCNCC4)CC2)cc1 | 70.58%
11 | Cc1ccccc1CNC(=O)CN1CCN(Cc2nccn2C)CC1 | -34.45%
12 | COCCN(Cc1nccs1)C(=O)c1cc(-c2ccc(C)o2)n[nH]1 | 52.98%
13 | COCCN(Cc1ccc(C)o1)C(=O)Nc1nnc2ccccn12 | 33.9%
14 | CC(=O)N1CCN(c2cc(-n3cccc3)ncn2)CC1 | 35.36%
15 | Cc1cccc(CN2C[C@@H]3COC[C@]3(CNC(=O)C3CC3)C2)c1 | -2.81%
16 | CCn1nc(C)c(NC(=O)C(C)C)c1C | 12.62%
17 | [O-][S+](CCN1CCc2[nH]nc(C(F)(F)F)c2C1)c1ccccc1 (centres undefined) | -62.71%
18 | CNc1ncc(CN2CCC(CCc3ccccc3)CC2)cn1 | 49.87%
19 | Cc1noc(C)c1CN(C)C(=O)Cn1c(=O)n(C)c2ccccc21 | -43.5%
20 | Brc1cnc(NCCCOCC2CCOC2)nc1 (centres undefined) | 20.3%
21 | Cn1nnnc1SC1CCN(c2ccccc2Cl)C1=O (centres undefined) | 4.99%
22 | Cn1cc(CN2CCCC(c3nc(O)cc(-c4cccs4)n3)C2)cn1 (centres undefined) | 32.24%
23 | O=C(NCC1CCOC1)c1csc(-c2ccc(Cl)cc2)n1 (centres undefined) | 5.09%
24 | Cc1occc1C(=O)N1CCC2(CCC(C(=O)NCC3CC3)O2)CC1 (centres undefined) | 51.19%
25 | COc1ccsc1C(=O)NC1CCN(c2cccc(F)c2)CC1 | -11.07%
26 | Cc1cn2nc(N3CCCC3C(=O)N3CCN(C)CC3)sc2n1 (centres undefined) | 7.67%
27 | CN1CC(=O)N(c2cnn(C)c2)CC12CCN(Cc1nccn1C)C2 (centres undefined) | 8.65%

Row | Compound | INHIBITION
28 | CN(Cc1cccc(Cl)c1)S(=O)(=O)N1CCOCC1 | 50.74%
29 | CCCc1nnc(N2CC[C@](C)(O)[C@H](C)C2)s1 | 40.28%
30 | CC(C)C(=O)NC1COC2(CCN(C(=O)c3cccnc3)CC2)C1 (centres undefined) | 9.53%
31 | Cc1ccc(C(=O)N2CC[C@@]3(O)CCCC[C@H]3C2)cc1 | 16.45%
32 | O=C(NCC1CCS(=O)(=O)C1)c1ccco1 (centres undefined) | 69.48%
33 | O=C(NCCc1cccs1)N1CCC[C@H]1CO | 55.39%
34 | CNC(=O)[C@H]1C[C@H]2CN(C(=O)Nc3ccccc3)C[C@@H]1O2 | 7.35%
35 | CSc1sc2c(O)cc(=O)[nH]c2c1C(N)=O | 15.96%
36 | COCC1CCN(S(=O)(=O)c2ccc(C(=O)NCC(F)F)cc2)C1 (centres undefined) | 15.44%
37 | COc1ccc(-c2nc(C3CCNCC3)cc3c2ncn3C)cc1 | -0.45%
38 | COCCN(Cc1ccccn1)C(=O)Nc1cccnc1N1CCCC1 | -40.03%
39 | Cc1ccnc(N2CCC(OCCN3CCCCC3)C2)n1 (centres undefined) | 12.29%
40 | Cc1nccn1CCN(C)C(=O)C1CCN(C(=O)C2CCC2)CC1 | 20.45%
41 | Cn1nc(C(=O)N2CCOCC2)cc1C(=O)Nc1ncc(Cl)cc1Cl | -47.52%
42 | CC1CN(C(=O)C2(c3ccc(F)cc3F)CCOCC2)CCO1 (centres undefined) | 20.14%
43 | COC(=O)NCC(=O)NCC(C)(C)c1cccc(Br)c1 | 19.07%
44 | O=C(CCNC(=O)C1CCCC1)NCc1ccccc1Cn1cncn1 | -14.17%
45 | C=C/C=c1\c(=C/C)oc2c(NCc3ccccc3)nc(C)nc12 | 51.36%
46 | CCS(=O)(=O)N1CCOC2(CCCN(c3ccccn3)C2)C1 (centres undefined) | 29.45%
47 | Cc1ccc(CN(C(=O)NCC2CCS(=O)(=O)C2)C2CC2)o1 (centres undefined) | 26.39%
48 | COc1ccnc(N2CCN(CC(=O)N3CCC(C)CC3)CC2)n1 | 39.72%
49 | Cc1nn(C)c(C)c1CC(=O)NCC1(C(N)=O)CCOCC1 | 60.59%
50 | CCCN1CCCn2c(nc(CNC(=O)c3ccsc3)cc2=O)C1 | -2.19%
51 | Cn1c2c(ccc1=O)CC(NC(=O)Cc1ccsc1)CC2 (centres undefined) | 76.24%
52 | O=C(Cc1ccc2c(c1)OCO2)N1CCCN(c2nccs2)CC1 | 79.21%
53 | CCCc1cc(=O)[nH]c(SCc2ccccn2)n1 | 4.95%
54 | Cc1cc(NC(=O)NC2CCCc3c2cnn3CCO)n(C)n1 (centres undefined) | 32.55%
